Experimental data as given in PubChem BioAssay (Tox21).
Several values for one entry are separate records, joined by “and”; a condition that tells them apart may be missing. Identical values can stand only once. Inconclusive results are not listed. Activity calls are given as the source filed them. Unless noted, the call rests on the fitted dose curve; in most records, active means well fitted curve in the direction sought with a large enough effect in the repeat runs; inconclusive means weak or mixed curves; inactive means no such curve, though single readings can be large; an effect the other way counts as inactive or inconclusive.

Columns and labels:
[1] = qHTS assay for small molecules that induce genotoxicity in human embryonic kidney cells expressing luciferase-tagged ATAD5 - cell viability (AID 651634; calls by dose curve; further: nearly all actives have a fitted effect of over 25% in size)
Summary of the method: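 Seeding of 2,000 HEK293T ATAD5-luciferase cells per well preceded pin-tool compound transfer. Plates sat 15.5 hr at 37C under 5% CO2, then fluorescence was read after 30 min with CellTiter-Fluor.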

[2] = qHTS assay for small molecule disruptors of the mitochondrial membrane potential - cell viability (AID 720634; calls by dose curve; further: nearly all actives have a fitted effect of over 20% in size; further: potency means the concentration at half of the fitted maximal effect;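 on activity change, negative = cytotoxicity: human HepG2 liver cancer cells; series mostly up to about 83 µM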)
Summary of the method: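 Measuring cytotoxicity alongside mitochondrial potential, the screen quantified ATP by luminescence in HepG2 cells after 1 hr compound incubation and a 30 min room-temperature CellTiter-Glo step.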

[3] = qHTS assay for small molecule disruptors of the mitochondrial membrane potential (AID 720635); further: potency means the concentration at half of the fitted maximal effect
Summary of the method: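 Mitochondrial membrane potential tracked with Mito-MPS dye, red aggregates (ex 540/em 590 nm) against green monomers (ex 490/em 535 nm). Compound treatment 1 hr at 37C, dye 30 min in HepG2.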

[4] = qHTS assay to test for compound auto fluorescence at 590 nm (red) in HepG2 cells (AID 720674)
Summary of the method: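 Red autofluorescence (Ex/Em 540/590 nm, Rose Bengal sodium equivalents) was measured in HepG2 cells, 2,000 per well in MEM plus 10% FBS, plated overnight at 37 C. Readings were taken 1 hr after adding 23 nL compound or DMSO, at 37 C and 5% CO2.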

[5] = qHTS assay to test for compound auto fluorescence at 535 nm (green) in HepG2 cells (AID 720675)
[6] = qHTS assay to test for compound auto fluorescence at 460 nm (blue) in HEK293 cells (AID 720678); further: potency means the concentration at half of the fitted maximal effect
Summary of the method: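 After cell attachment (4-5 hr, 37C), compounds were pinned onto HEK293 monolayers in 10% dialyzed FBS medium. The blue channel (405/460 nm) was read following overnight culture. Equivalency was calculated against triamterene.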

[7] = qHTS assay to test for compound auto fluorescence at 590 nm (red) in HEK293 cells (AID 720679)
Summary of the method: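 Plates of HEK293 cells (10% dialyzed FBS) are treated with 23 nL compound or DMSO vehicle after a 4-5 hr attachment period, incubated overnight at 37C, and read for red fluorescence at 540/590nm.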

[8] = qHTS assay for small molecule agonists of the p53 signaling pathway - cell viability (AID 651633; calls by dose curve; further: nearly all actives have a fitted effect of over 30% in size; further: potency means the concentration at half of the fitted maximal effect;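 on activity change, negative = cytotoxicity: p53RE-bla HCT reporter cells with a stable beta-lactamase p53 reporter; series mostly up to about 83 µM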)
Summary of the method: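 Viability counter-read: CellTiter-Glo luminescence (30 min, room temperature) in the same p53RE-bla plates. These plates had been exposed to compounds for 16 h at 37 C.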
On the % scale 0 is the no-effect control and ±100 the full control effect; tags describe the fitted curve by direction and shape or compound fluorescence and quenching.

ClSC(Cl)(Cl)Cl
inactive: Potency [1] | Potency [2] | Potency [3] | outcome [4] | Potency [5] | Potency [6] | outcome [7]

Cc1ccccc1OP(=O)(Oc1ccccc1C)Oc1ccccc1C
inactive: Potency [1] | outcome [4] | Potency [5] | Potency [6] | outcome [7]
active: Potency [2] 9.73 µM | Potency [3] 17.3 µM

O.O.O.O=C([O-])[C@H]([O-])[C@@H]([O-])C(=O)[O-].O=C([O-])[C@H]([O-])[C@@H]([O-])C(=O)[O-].[K+].[K+].[Sb+3].[Sb+3]
inactive: Potency [1] | Potency [2] | outcome [4] | Potency [5] | Potency [6] | outcome [7]

CC(=O)[O-].CC(=O)[O-].O.O.[Zn+2]
inactive: Potency [8] | Potency [1] | Potency [5] | Potency [6] | outcome [7]

[Cl-].[Cl-].[Sn+2]
inactive: Potency [1] | outcome [4] | Potency [5] | outcome [7]

CNC(=O)/C=C(\C)OP(=O)(OC)OC
inactive: Potency [8] | Potency [1] | outcome [4] | Potency [5] | outcome [7]

CC1CCCC1
inactive: Potency [8] | Potency [2]

O=S1OCC2C(CO1)C1(Cl)C(Cl)=C(Cl)C2(Cl)C1(Cl)Cl (stereo unspecified)
inactive: Potency [1] | outcome [4] | Potency [5] | Potency [6] | outcome [7]
active: Potency [8] 68.7 µM and 54.4 µM

COC(=O)C(C)N(C(=O)c1ccco1)c1c(C)cccc1C (stereo unspecified)
inactive: Potency [1] | Potency [2] | Potency [3] | outcome [4] | Potency [5] | outcome [7]

CCCCn1cc[n+](C)c1.[Cl][Fe-]([Cl])([Cl])[Cl]
inactive: Potency [1] | Potency [2] | Potency [3] | Potency [5] | Potency [6] | outcome [7]

COc1cnc(OC)n2nc(NS(=O)(=O)c3c(OCC(F)F)cccc3C(F)(F)F)nc12
inactive: Potency [1] | Potency [2] | Potency [3] | outcome [4] | Potency [5] | Potency [6] | outcome [7]

C=CCOC(=O)c1ccccc1N
inactive: Potency [1] | Potency [2] | Potency [3] | outcome [4] | Potency [5] | Potency [6] | outcome [7]

CO/N=C(/C1=NOCCO1)c1ccccc1Oc1ncnc(Oc2ccccc2Cl)c1F
active: Potency [3] 54.4 µM
inactive: Potency [1] | outcome [4] | Potency [5] | Potency [6] | outcome [7]

Cc1ccc2cc3c(ccc4ccccc43)c3c2c1CC3
active: Potency [3] 12.2 µM
inactive: Potency [1] | outcome [4] | Potency [5] | Potency [6] | outcome [7]

O=[N+]([O-])[O-].[Tl+]
inactive: Potency [1] | Potency [5] | Potency [6] | outcome [7]

O=S(=O)(O)F
inactive: Potency [1] | Potency [2] | Potency [3] | Potency [5] | outcome [7]

CC1(C)C(C=C(Cl)Cl)C1C(=O)OC(C#N)c1ccc(F)c(Oc2ccccc2)c1 (stereo unspecified)
inactive: Potency [1] | outcome [4] | Potency [5] | Potency [6] | outcome [7]
active: Potency [3] 54.5 µM

Oc1cc(Cl)c(Cl)c(Cl)c1Cl
inactive: Potency [1] | outcome [4] | Potency [5] | Potency [6] | outcome [7]

N#Cc1c2ccccc2cc2ccccc12
inactive: Potency [1] | outcome [4] | Potency [5] | outcome [7]
active: Potency [3] 1.72 µM | Potency [6] 1.26 µM [fluorescent]

CC(=O)[O-].CC(=O)[O-].CC(=O)[O-].[Cr+3]
inactive: Potency [8] | Potency [1] | Potency [5] | Potency [6] | outcome [7]

O.O.O.O.O.O.O.O=S(=O)([O-])[O-].[Co+2]
inactive: Potency [2] | outcome [4] | Potency [5] | Potency [6] | outcome [7]

N#CSCc1ccccc1
inactive: Potency [1] | Potency [2] | outcome [4] | Potency [5] | outcome [7]

CC(=O)[O-].CC(=O)[O-].CC(=O)[O-].[Sb+3]
inactive: activity change, negative = cytotoxicity [8] 11.3% [at 8.08 µM] | activity, negative = cytotoxicity [1] 20.6% [at 8.08 µM] | fluorescence, relative to Rose Bengal [4] -0.0388% [at 3.72 µM] | fluorescence, % of fluorescein control [5] -0.114% [at 3.72 µM] | fluorescence, % of triamterene [6] -0.0361% [at 3.72 µM] | fluorescence, % of fluorescent control [7] 0.24% [at 3.72 µM]

O.O.O.O.O.O.O=S(=O)([O-])[O-].[Ni+2]
inactive: Potency [1] | Potency [2] | outcome [4] | Potency [5] | Potency [6] | outcome [7]

CC(=O)O.CC(=O)O.CC(=O)O.CC(=O)O.CC(=O)O.CC(=O)O.CC(=O)O.O.O.[Cr].[Cr].[Cr]
inactive: Potency [8] | Potency [1] | outcome [4] | Potency [5] | Potency [6] | outcome [7]

CC(=O)[O-].CC(=O)[O-].O.O.O.[Pb+2]
inactive: outcome [4] | Potency [5] | Potency [6] | outcome [7]

CSSC
inactive: Potency [8] | outcome [4] | Potency [5] | Potency [6] | outcome [7]

[Cl-].[Cl-].[Cl-].[Yb+3]
inactive: Potency [1] | Potency [5] | outcome [7]

Cc1c([N+](=O)[O-])cc2c(c1[N+](=O)[O-])C(C)(C)CC2(C)C
inactive: Potency [8] | Potency [1] | outcome [4] | Potency [5] | Potency [6] | outcome [7]
active: Potency [3] 30.6 µM

C[C@]12C/C(=C/O)C(=O)C[C@@H]1CC[C@@H]1[C@@H]2CC[C@@]2(C)[C@H]1CC[C@]2(C)O
inactive: Potency [2] | outcome [4] | Potency [5] | Potency [6] | outcome [7]
active: Potency [8] 49 µM

CN(C)CCc1c[nH]c2ccccc12
inactive: Potency [1] | Potency [2] | Potency [3] | outcome [4] | Potency [5] | Potency [6] | outcome [7]
